Test results reported in PubChem BioAssay AID686978 (National Center for Advancing Translational Sciences (NCATS), 2013).
In all, about 420,000 compounds went through this assay and about 64,000 (15%) were called active. Another 27% or so got no clear call; they are omitted. A selection follows. Values without a mark were called inactive. Calls follow the shape of the dose curve; as a rule, active = well fitted inhibition curve with a large enough effect; inconclusive = small, poorly fitted or top-dose-only effect; inactive = flat fitted curve, though single readings scatter. Square brackets hold non-standard residues; d marks the D form. Peptide text beside a SMILES is read from it. * marks the point of attachment. ξ: configuration not given here. Cbz = O=C(OCc1ccccc1)*; ξL = CC(C)CC(N)C(=O)O; ξP = O=C(O)C1CCCN1

assay: qHTS for Inhibitors of human tyrosyl-DNA phosphodiesterase 1 (TDP1): qHTS in cells in absence of CPT; details: DT40 Tdp1-/- hTDP1 cells, no CPT, ATP luminescence, 48 h; activity change, negative = growth inhibition: at 46.2 µM (top of the series); also: nearly all actives have a fitted effect of over 55% in size
In short: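 Readout: luminescence from CellTiter-Glo after 30 min in the dark at RT. Cells: DT40 Tdp1-/- with stable hTDP1, 400/well. Exposure: compounds alone, ≥48 hr, 37 °C.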
% is scaled to controls: 0 for no effect and ±100 for the full control effect; potency is read from the fitted curve at half-maximal effect.

| Structure (SMILES) | activity change, negative = growth inhibition | Potency |
| --- | --- | --- |
| CCCCCCNC(=O)CSc1nccn1Cc1ccccc1 | -20.3% |  |
| COc1cccc(CNc2nc(NCc3cccs3)nc3ccsc23)c1 |  | 10.3 µM (active) |
| C/C(=C\c1ccco1)CN1CCC(N2CCC(C(=O)N3CCOCC3)CC2)CC1 | -28.9% |  |
| CCN(CC)C(=O)CS(=O)CC(=O)Nc1cc(OCCOC)c(Cl)cc1Cl (stereo not given) | -3.24% |  |
| C#CCN(C[C@@H]1[C@@H](OC(=O)NC2CC2)[C@@H](OC(=O)NC2CC2)Cn2c(=O)ccc(=O)n21)S(=O)(=O)c1ccc(C)cc1 |  | 14.6 µM (active) |
| CCOC(=O)c1nnn(CC(=O)NC(=O)Nc2ccccc2F)c1C(=O)OCC | -18.3% |  |
| O=S(=O)(N1CCOCC1)N1CCN(c2ccccc2F)CC1 | -6.21% |  |
| COC(=O)c1onc(-c2c(OC)cc(OC)cc2OC)c1C(=O)OC | -7.15% |  |
| COc1cccc(OC)c1C(=O)Nc1sc2c(c1C(N)=O)CCCC2 | -1.68% |  |
| CCOC(=O)CSc1nnc(-c2ccco2)n1C | 2.37% |  |
| CN1/C(=c2/s/c(=C3/C(=O)N(c4ccccc4)NC3=Nc3ccccc3)n(C)c2=O)C(C)(C)c2ccccc21 |  | 11.6 µM (active) |
| COC(=O)c1c(NC(=O)c2ccccc2F)sc2c1C(C(=O)OC)CC2 (stereo not given) |  | 11.6 µM (active) |
| Cc1nn(-c2cc(Cl)ccc2N)c(=O)c2ccccc12 | -14.5% |  |
| COC(=O)c1ccccc1SC1CC(=O)N(c2cccc(C)c2)C1=O (stereo not given) |  | 8.2 µM (active) |
| CCOC(=O)c1cnc(Nc2nc3ccccc3o2)nc1CSC(=S)N1CCCCC1 |  | 0.0326 µM (active) |
| CCCCC(CCCC)c1ccc(C=Nc2ccc(/C=C/c3ccnc4ccccc34)cc2)cc1 |  | 11.2 µM (active) |
| CN(c1ccccc1)S(=O)(=O)c1cccc(NC(=O)Cc2ccc(Cl)cc2)c1 |  | 23.1 µM (active) |
| Cc1ccc(S(=O)(=O)n2cnc3ccccc32)c(C)c1 | -22.7% |  |
| O=C(NCc1ccccc1)C1CCN(C(=O)Cc2ccccc2)CC1 | -10.3% |  |
| COc1ccc(CCNS(=O)(=O)c2cccc([N+](=O)[O-])c2)cc1 | 5.04% |  |
| CN(C(=O)COc1nnc(-c2cccs2)c(-c2cccs2)n1)c1ccccc1 |  | 18.4 µM (active) |
| CCC12CN3CC(CC)(CN(C1)C31C(=O)N(C)c3ccc(C)cc31)C2=O (stereo not given) | -22.5% |  |
| CCOC(=O)c1c(NC(=S)Nc2ccccc2C)sc2c1CCC2 | -3.31% |  |
| CCOC(=O)c1c(-c2cccc(N)c2)cn2ccccc12 | 2.26% |  |
| C=CCn1c(=S)[nH]c2nc3c(cc2c1=O)COC(C)(C)C3 | -16.9% |  |

| Structure (SMILES) | activity change, negative = growth inhibition | Potency |
| --- | --- | --- |
| Cc1nn(-c2ccccc2)c(C)c1NC(=O)COc1ccc(Cl)cc1Cl |  | 9.2 µM (active) |
| COCCNC(=O)C1CCN(C(=O)C2CC(=O)N(c3ccc(C)cc3)C2)CC1 (stereo not given) | -29.2% |  |
| C=CCSc1nnc(NC(=O)c2ccc(NC(C)=O)cc2)s1 | 0.0104% |  |
| CCc1cc2c(=O)c(-c3nc4ccccc4n3C)c(CCCC(=O)O)oc2cc1OC(=O)C(C)(C)C | -28.1% |  |
| CC1=CC(C)(C)NC(=S)N1NC(=O)c1ccccc1Cl | -4.62% |  |
| CN1CCN(NC(=O)Nc2ccc(Br)cc2)CC1 | 8.78% |  |
| CC(C)CC(NC(=O)C1CCCN1C(=O)[C@@H](C)NC(=O)OCc1ccccc1)C(=O)NCC(N)=O (stereo not given in full) (Cbz-[dA][ξP][ξL]G-NH2) | 6.22% |  |
| CCOC(=O)C1CCN(C(=O)COC(=O)C2CCN(S(=O)(=O)c3ccc4c(c3)OCCO4)CC2)CC1 | -2.44% |  |
| Cc1cccc(NC(=O)C(C)SCc2ccccc2)c1 (stereo not given) | -1.64% |  |
| S=C(Nc1cccc(Cl)c1)Nc1ccc2c(c1)OCCO2 | -15.8% |  |
| Cc1cccc(C(=O)Nc2ccc(Oc3cnccn3)cc2)c1 | 8.2% |  |
| COc1ccc(OC)c(NC(=O)C2(C)CCN2C(=O)Cc2ccccc2)c1 (stereo not given) | -22.7% |  |
| CCc1nnc(NS(=O)(=O)c2ccc(NS(=O)(=O)c3ccccc3)cc2)s1 | -8.83% |  |
| O=C(O)Cc1sc(-c2ccccc2)nc1-c1cccs1 | -3.31% |  |
| CC1CCc2c(sc3nc4n(c(=O)c23)CCS4)C1 (stereo not given) | -22.7% |  |
| O=C(CN(c1cc(C(F)(F)F)ccc1Cl)S(=O)(=O)c1ccccc1)NCc1cccnc1 |  | 18.4 µM (active) |
| COc1ccccc1C(C)NC(=O)Cc1ccsc1 (stereo not given) | -6.78% |  |
| Cc1cc(C(C)(C)C)n2nc(C)c(-c3ccccc3)c2n1 | -10.7% |  |
| O=C(NCCc1ccc(Cl)cc1)C1CC(=O)N(C2CCCCC2)C1 (stereo not given) | -11.3% |  |
| O=C(Nc1cccc(NC(=O)c2ccc(Br)cc2)c1)c1ccccc1 | -5.64% |  |
| O=C(NCc1ccccc1Cl)C1CCCO1 (stereo not given) | 7.89% |  |
| C[C@@H]1NC(=O)c2cc([N+](=O)[O-])cc(F)c2NCCC[C@@H](C(N)=O)NC(=O)[C@H](CC(N)=O)NC1=O | 15.3% |  |
| Cc1cc(C)nc(-n2nc(C)cc2NC(=O)c2ccc(F)cc2F)n1 |  | 6.51 µM (active) |
| COc1ccccc1NC(=O)C1CCN(C(=O)c2ccc(C(C)(C)C)cc2)CC1 |  | 16.4 µM (active) |
| Cc1nc2nc(CSc3nc4ccccc4s3)cc(=O)n2[nH]1 | -12% |  |

| Structure (SMILES) | activity change, negative = growth inhibition | Potency |
| --- | --- | --- |
| Cc1ccc(Cn2c(C)c3cnn(CC(=O)NCc4ccccc4)c(=O)c3c2C)cc1 |  | 2.91 µM (active) |
| COc1ccc(NS(=O)(=O)c2ccc(N3CCOCC3)c(NC(=O)/C=C/C(=O)O)c2)cc1 | -23.9% |  |
| CC(C)(C)C1CCC(NC(=O)c2cnn3c2NC(=C2CC2)C=C3C(F)F)CC1 (stereo not given) |  | 7.94 µM (active) |
| COc1ccc(Cn2cccc(NC(=O)Nc3ccc(C#N)cc3)c2=O)cc1 | -24.5% |  |
| CCOc1cc2ccccc2cc1C(=O)Nc1ccccn1 | -22.9% |  |
| Cc1csc(NC(=O)CSc2nc(=O)n(CCCN(C)C)c3c2CCC3)n1 | 4.86% |  |
| CCN(CC)CCCN1C(=O)C(=O)/C(=C(/O)c2c(C)nc3ccccn23)C1c1ccc(C)o1 (stereo not given) | -16.8% |  |
| COc1ccc(Cc2nc3ccc(C(=O)NCc4ccccc4Cl)cc3o2)cc1 |  | 16.4 µM (active) |
| Cc1cc(C)c2[nH]c(=O)c(C(c3nnnn3Cc3ccc4c(c3)OCO4)N3CCCC3)cc2c1 (stereo not given) |  | 2.31 µM (active) |
| COc1ccccc1CN(C)c1nnnn1-c1ccccc1 | -3.34% |  |
| Cc1noc(C)c1S(=O)(=O)N(C)C[C@H]1Oc2c(NC(=O)Nc3ccc4c(c3)OCO4)cccc2C(=O)N([C@H](C)CO)C[C@@H]1C | -22% |  |
| CC(=O)Oc1cccc(N2C(=O)C3CC=C(Cl)CC3C2=O)c1 (stereo not given) | -2.61% |  |
| COc1cc2nc(N3CCN(C(=O)[C@@H]4CCCO4)CC3)nc(N)c2cc1OC |  | inactive |
| COc1ccc(SCc2noc(C(=O)NCC3CCCO3)c2C(=O)O)cc1 (stereo not given) | 0.709% |  |
| Cc1cccc(OCC(O)CN2CCN(CCN3C(=O)c4cccc5cccc(c45)C3=O)CC2)c1C (stereo not given) |  | 25.9 µM (active) |
| COCc1nnc(NC(=O)c2ccc3c(c2)OCO3)s1 | -3.94% |  |
| Cc1cc([N+](=O)[O-])ccc1NC1CCCC1 | 1.28% |  |
| CCN(CC(=O)Nc1ccc(OC)cc1)C(=O)c1ccc(=O)n(Cc2ccccc2)n1 | -9.51% |  |
| COc1cccc(N2CCN(C(=O)C3CCCN(S(=O)(=O)c4cnc[nH]4)C3)CC2)c1 (stereo not given) | -25% |  |
| C/C=C/C1=C(C(=O)O)N2C(=O)[C@@H](NC(=O)[C@H](N)c3ccc(O)cc3)[C@H]2SC1 | -2.02% |  |
| COCc1[nH][nH]c(=O)c1C=Nc1ccc(F)cc1F | 0.924% |  |
| CCOC(=O)N(Cc1ccccc1)C1CC1 | 3.18% |  |
| CC(=O)N(Cc1cc(=O)[nH]c2ccccc12)c1ccc(C)cc1C | -4.22% |  |
| CN(C)c1ccc(C2N(C)C(=O)c3ccccc3N2C)cc1 (stereo not given) | -15% |  |
| COc1ccc(CNC(=O)C2CCCC2)cc1 | -24% |  |

| Structure (SMILES) | activity change, negative = growth inhibition | Potency |
| --- | --- | --- |
| COc1ccc(OC)c(-c2csc(NC(=O)C3=NNC(=O)CC3)n2)c1 |  | 13 µM (active) |
| CC1CSc2nnc(CCc3ccccc3)n21 (stereo not given) | -11.6% |  |
| COc1ccc(C(=O)NCCc2ccc(S(N)(=O)=O)cc2)cc1OC | -4.05% |  |
| COc1ccc(C2CC(=O)Oc3ccc(C(C)(C)C)cc32)cc1 (stereo not given) | 4.46% |  |
| Cc1nc2cccnc2nc1C | 10.1% |  |
| CCN(CC)CCCN=C(N)N | 2.6% |  |
| Cn1ccc(=Nc2ccc(NC(=O)c3ccc(N=c4ccn(C)c5ccc([N+](=O)[O-])cc45)cc3)cc2)cc1 |  | 3.66 µM (active) |
| CSc1nsc(NC(=O)Nc2ccccc2)n1 |  | 20.6 µM (active) |
| COC(=O)CC1=NN(c2ccccc2)C(=O)C1 | 1.46% |  |
| CSc1ccc(S(=O)(=O)N2CCC(C(=O)NCCc3ccccc3)CC2)cc1 | 12.2% |  |
| Cn1c2ccccc2c(=O)c2c(O)cccc21 | -24.6% |  |
| Cc1c(CCC(=O)O)c(=O)oc2cc3occ(-c4ccccc4)c3cc12 | -4.43% |  |
| COc1ccc(-c2nc(CS(=O)CC(=O)NCc3ccccc3)c(C)o2)cc1OC (stereo not given) | 6.91% |  |
| CCc1ccc(-c2cc(C)no2)cc1S(=O)(=O)NCCc1ccc(S(N)(=O)=O)cc1 | -19.4% |  |
| CC(C)n1c(SCC(=O)Nc2ccccc2N2CCCCC2)nc2c1c(=O)n(C)c(=O)n2C |  | 23.1 µM (active) |
| O=C(NCc1ccccc1)C1CCCN(S(=O)(=O)c2cccs2)C1 (stereo not given) | -15.2% |  |
| COC(=O)c1ccc(CNC(=O)C2CCC(=O)N(Cc3cccc(F)c3)C2)cc1 (stereo not given) | 5.12% |  |
| CCOc1ccc(S(=O)(=O)N2CCC(C(=O)NCC(=O)Nc3cccc(Cl)c3C)CC2)cc1 | -24.1% |  |
| O=c1nc(N/N=C/c2ccco2)cn[nH]1 | -3.94% |  |
| COCCn1c(=O)c(-c2cccs2)nc2cncnc21 | -1.68% |  |
| O=S(=O)(NCCc1csc(-c2ccccc2)n1)c1cccnc1 | -6.09% |  |
| COc1ccc(C2CC(=O)n3c(nc4ccccc43)S2)cc1OC (stereo not given) | -19.5% |  |
| COc1ccc(-c2nc3c(c(SCC(=O)Nc4ccc(C(=O)O)cc4)n2)Cc2ccccc2O3)cc1 | -7.92% |  |
| CC(=O)c1ccc(NC(=O)CSC(=S)N2CCCC2)cc1 | -0.101% |  |
| CC(O)CN(Cc1ccc(Cl)cc1)CC(C)O (stereo not given) | -4.59% |  |
